The panel holds about 83,000 compounds, 20% with a hit somewhere; the sample as a whole holds those more often.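 Negative percent growth values reflect cell death: -40 means 40% of the cells present at the start died, and -100 means all died.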 Activity calls are given as the source filed them. How the source made its calls: active means growth percent below 10; inactive means the rest.
Legend:
Test in all cases: NCI-60 one-dose screen, 48 h (100 = growth as untreated, 0 = no growth, -100 = all killed)
Settings in all cases: 10 µM unless noted
SK-MEL-2 melanoma = test system: SK-MEL-2 melanoma
EKVX NSCLC = test system: EKVX NSCLC
SN12C renal = test system: SN12C renal
UO-31 renal = test system: UO-31 renal
TK-10 renal = test system: TK-10 renal
ACHN renal = test system: ACHN renal
CAKI-1 renal = test system: CAKI-1 renal
CCRF-CEM leukemia = test system: CCRF-CEM leukemia
MOLT-4 leukemia = test system: MOLT-4 leukemia

Measured: growth

CCCCOc1ccc(/C(C)=N/Nc2cc(C)nc3ccc(Br)cc23)cc1
inactive: SK-MEL-2 melanoma 108% | EKVX NSCLC 88.2% | SN12C renal 82.5% | UO-31 renal 67.7% | TK-10 renal 112% | ACHN renal 103% | CAKI-1 renal 82.9% | CCRF-CEM leukemia 64.6% | MOLT-4 leukemia 83.5%

COc1ccc(CNCCN2C(=O)c3ccc4c5c(ccc(c35)C2=O)C(=O)N(CCNCc2ccc(OC)c(OC)c2OC)C4=O)c(OC)c1OC
inactive: TK-10 renal 30.3%
active: SK-MEL-2 melanoma -62.9% | EKVX NSCLC -28.3% | SN12C renal -77.3% | UO-31 renal -19.6% | ACHN renal -51.1% | CAKI-1 renal -12.3% | CCRF-CEM leukemia -14.8% | MOLT-4 leukemia -35.2%

CCNC(=O)Oc1ccc(/C(=C(\C)c2ccccc2)c2ccc(OCCN(CC)CC)cc2)cc1
inactive: SK-MEL-2 melanoma 97.6% | EKVX NSCLC 96% | SN12C renal 82.1% | UO-31 renal 61.6% | TK-10 renal 95.6% | ACHN renal 102% | CAKI-1 renal 59.3% | CCRF-CEM leukemia 84% | MOLT-4 leukemia 76.2%

Nc1c(C(=O)Nc2cccc3cnccc23)sc2nc3c(cc12)C(=O)CCC3
inactive: SK-MEL-2 melanoma 77.2% | EKVX NSCLC 91.6% | SN12C renal 89.2% | UO-31 renal 81.8% | TK-10 renal 104% | ACHN renal 101% | CAKI-1 renal 77.8% | CCRF-CEM leukemia 64.6% | MOLT-4 leukemia 102%

O=C1Nc2cc(-c3ccc(NC(=O)c4ccccc4)cc3)ccc2/C1=C/c1ccc[nH]1
inactive: SK-MEL-2 melanoma 102% | EKVX NSCLC 51.1% | SN12C renal 101% | UO-31 renal 71.6% | TK-10 renal 113% | ACHN renal 95.8% | CAKI-1 renal 100% | CCRF-CEM leukemia 92.4% | MOLT-4 leukemia 92.8%

C#CCNC(=O)c1cccc2c1cc(C)n2-c1nc2c(c(NCc3ccccc3)n1)CCCC2
active: SK-MEL-2 melanoma -38% | EKVX NSCLC -30.4% | SN12C renal -41.3% | UO-31 renal -63.8% | TK-10 renal -15% | ACHN renal 3.27% | CAKI-1 renal 3.06% | CCRF-CEM leukemia 5.3% | MOLT-4 leukemia -8.18%

Cc1ccccc1NS(=O)(=O)c1cccc(C(=O)Nc2ccc(Br)cc2)c1
inactive: SK-MEL-2 melanoma 42.9% [25 µM] | EKVX NSCLC 16.6% [25 µM] | SN12C renal 42.9% [25 µM] | UO-31 renal 22.8% [25 µM] | TK-10 renal 55.9% [25 µM] | ACHN renal 47% [25 µM] | CAKI-1 renal 26.2% [25 µM] | CCRF-CEM leukemia 42.4% [25 µM] | MOLT-4 leukemia 26.9% [25 µM]

O=[N+]([O-])c1ccc(NC(=S)N/N=C/c2cc3ccccc3n3nnnc23)cc1
active: UO-31 renal -1.57%
inactive: SK-MEL-2 melanoma 49.3% | EKVX NSCLC 36.6% | SN12C renal 58.5% | TK-10 renal 56.8% | ACHN renal 29.9% | CAKI-1 renal 25.4% | CCRF-CEM leukemia 11.3% | MOLT-4 leukemia 20.4%

COc1cc2nc(-c3ccc(Cl)cc3)cc(OCCCN3CCOCC3)c2cc1OC
active: CAKI-1 renal -12%
inactive: SK-MEL-2 melanoma 73.1% | EKVX NSCLC 55.7% | SN12C renal 38.4% | UO-31 renal 59.6% | TK-10 renal 97.9% | ACHN renal 40.6% | CCRF-CEM leukemia 61.4% | MOLT-4 leukemia 56.4%

O=C1Nc2cc(-c3cccc([N+](=O)[O-])c3)ccc2/C1=C/c1ccc[nH]1
inactive: SK-MEL-2 melanoma 88.1% | EKVX NSCLC 29.8% | SN12C renal 101% | UO-31 renal 68.6% | TK-10 renal 65.6% | ACHN renal 92.3% | CAKI-1 renal 80.9% | CCRF-CEM leukemia 91.5% | MOLT-4 leukemia 97.4%

O=[N+]([O-])CC(c1ccccc1F)c1c[nH]c2ccccc12 (stereo unspecified)
inactive: SK-MEL-2 melanoma 57% | EKVX NSCLC 79.4% | SN12C renal 88.6% | UO-31 renal 71.9% | TK-10 renal 96.8% | ACHN renal 94.7% | CAKI-1 renal 59.2% | CCRF-CEM leukemia 69.7% | MOLT-4 leukemia 59%

COc1ccc(OC)c(-c2cc(-c3ccc(Cl)cc3)c3c(N)c(C(=O)c4ccc(Cl)cc4)sc3n2)c1
inactive: SK-MEL-2 melanoma 94.2% | EKVX NSCLC 93.8% | SN12C renal 101% | UO-31 renal 75.4% | TK-10 renal 102% | ACHN renal 97.4% | CAKI-1 renal 88.5% | CCRF-CEM leukemia 88.7% | MOLT-4 leukemia 103%

O=S(=O)(NCCNc1nccc(-c2c(-c3cccc(O)c3)nc3occn23)n1)c1cccc(F)c1
inactive: SK-MEL-2 melanoma 61.1% | EKVX NSCLC 97.1% | SN12C renal 76.6% | UO-31 renal 92.7% | TK-10 renal 136% | ACHN renal 78% | CAKI-1 renal 71.6% | CCRF-CEM leukemia 91.7% | MOLT-4 leukemia 93%

COc1cc2c(=O)n(CCN(C)C)c3c4cc5c(cc4ccc3c2cc1OC)OCO5
active: SK-MEL-2 melanoma -65.1% | EKVX NSCLC -1.09% | SN12C renal -4.74% | UO-31 renal -77.6% | TK-10 renal -76.2% | ACHN renal -92.6% | CAKI-1 renal -89.5% | CCRF-CEM leukemia 2.56% | MOLT-4 leukemia 3.91%

Cc1ccc(NC(=O)c2cc(-c3nc4ccccc4s3)c(=O)n(NS(=O)(=O)c3ccc(Cl)cc3)c2N)cc1
inactive: SK-MEL-2 melanoma 103% | EKVX NSCLC 92.1% | SN12C renal 101% | UO-31 renal 83.9% | TK-10 renal 136% | ACHN renal 108% | CAKI-1 renal 85.1% | CCRF-CEM leukemia 104% | MOLT-4 leukemia 97.9%

c1ccc(-c2c(-c3ccccc3)[n+](Cc3ccc4ccccc4c3)c(-c3cccc4ccccc34)n2Cc2ccc3ccccc3c2)cc1
active: SK-MEL-2 melanoma -77.9% | EKVX NSCLC -10.9% | SN12C renal -81.6% | UO-31 renal -93.5% | TK-10 renal -78% | ACHN renal -100% | CAKI-1 renal -97.2% | CCRF-CEM leukemia 1.74% | MOLT-4 leukemia -25.8%

COc1cc2c(c(O)c1Cl)C(=O)c1c(O)cc(C[C@H](C)O)cc1[C@H]2[C@H]1c2cc(C[C@H](C)O)cc(O)c2C(=O)c2c1cc(OC)c(Cl)c2O
inactive: EKVX NSCLC 13.5% | TK-10 renal 31.8% | CCRF-CEM leukemia 18.6% | MOLT-4 leukemia 14.9%
active: SK-MEL-2 melanoma -31.6% | SN12C renal 8.13% | UO-31 renal 2.84% | ACHN renal -5.77% | CAKI-1 renal 8.67%

COc1cc2nc(-c3ccc(C(F)(F)F)cc3)cc(OCCN3CCCCC3)c2cc1OC
inactive: SK-MEL-2 melanoma 105% | EKVX NSCLC 62.4% | SN12C renal 63.6% | UO-31 renal 54.3% | TK-10 renal 93.9% | ACHN renal 81.4% | CAKI-1 renal 45.2% | CCRF-CEM leukemia 78.8% | MOLT-4 leukemia 65.3%

O=C(CSc1nc2sc3c(c2c(=O)n1-c1ccc(Cl)cc1)CCCC3)Nc1nc(-c2cccc(Br)c2)cs1
inactive: SK-MEL-2 melanoma 97% | EKVX NSCLC 75% | SN12C renal 79.5% | UO-31 renal 74.6% | TK-10 renal 113% | ACHN renal 91.1% | CAKI-1 renal 49% | CCRF-CEM leukemia 87.7% | MOLT-4 leukemia 87.1%

N/C(=N\C(N)=N\c1nc2ccccc2s1)c1cnccn1
active: SK-MEL-2 melanoma 3% | UO-31 renal -12.9% | MOLT-4 leukemia 8.63%
inactive: EKVX NSCLC 48% | SN12C renal 36.7% | TK-10 renal 37.9% | ACHN renal 26.2% | CAKI-1 renal 15.5% | CCRF-CEM leukemia 14.6%

Cn1cc(CC2CC(=O)N(c3ccccc3)C2=O)sc1=NC(=O)c1ccccc1 (stereo unspecified)
inactive: SK-MEL-2 melanoma 106% | EKVX NSCLC 95.1% | SN12C renal 103% | UO-31 renal 83.5% | TK-10 renal 102% | ACHN renal 101% | CAKI-1 renal 94.7% | CCRF-CEM leukemia 108% | MOLT-4 leukemia 106%

Cc1ccc(NC(=O)Cc2ccc(/C=C/C(=O)c3ncc[nH]3)cc2)cc1
active: CCRF-CEM leukemia 4.85%
inactive: SK-MEL-2 melanoma 109% | EKVX NSCLC 82.4% | SN12C renal 13.5% | UO-31 renal 39.5% | TK-10 renal 78.4% | ACHN renal 73.1% | CAKI-1 renal 61.1% | MOLT-4 leukemia 23.5%

CCSCC1CC(O)(c2ccccc2)CC(c2ccc(F)cc2)O1 (stereo unspecified)
inactive: EKVX NSCLC 15.2% | UO-31 renal 28.6% | TK-10 renal 21.9% | CCRF-CEM leukemia 22.9%
active: SK-MEL-2 melanoma 4.62% | SN12C renal -68.9% | ACHN renal 3.1% | CAKI-1 renal -25.2% | MOLT-4 leukemia -11.9%

Cc1cc2nc3c4cccc(O)c4n(CCN(C)C)c3nc2cc1C
inactive: SK-MEL-2 melanoma 54.2% | EKVX NSCLC 42.2% | SN12C renal 29.6% | TK-10 renal 72.8% | CAKI-1 renal 13.2% | CCRF-CEM leukemia 27%
active: UO-31 renal 6.09% | ACHN renal 8.22% | MOLT-4 leukemia 6.01%

CC(=O)N1c2ccccc2NC2=C(C(=O)NC2(C)C)C1c1ccco1 (stereo unspecified)
inactive: SK-MEL-2 melanoma 84.2% | EKVX NSCLC 95.8% | SN12C renal 99.1% | UO-31 renal 85.2% | TK-10 renal 98.4% | ACHN renal 107% | CAKI-1 renal 90.3% | CCRF-CEM leukemia 80.6% | MOLT-4 leukemia 96.5%

CCNC(=O)Oc1ccc(/C(=C(\C)c2ccccc2)c2ccc(OCCCN(C)C)cc2)cc1
inactive: SK-MEL-2 melanoma 97.2% | EKVX NSCLC 84% | SN12C renal 81.1% | UO-31 renal 55.4% | TK-10 renal 84.5% | ACHN renal 98.1% | CAKI-1 renal 84.3% | CCRF-CEM leukemia 82.7% | MOLT-4 leukemia 65.8%

Nc1c(C(=O)Nc2cccc3cnccc23)sc2nc3c(cc12)CN(Cc1ccccc1)CC3
inactive: SK-MEL-2 melanoma 116% | EKVX NSCLC 101% | SN12C renal 97.5% | UO-31 renal 75.5% | TK-10 renal 140% | ACHN renal 99.9% | CAKI-1 renal 90.1% | CCRF-CEM leukemia 109% | MOLT-4 leukemia 107%

O=C(/C=C/c1ccc[nH]1)c1ccc(-n2ccc(C(F)(F)F)n2)c(F)c1
inactive: SK-MEL-2 melanoma 108% | EKVX NSCLC 80.2% | SN12C renal 92.1% | UO-31 renal 46.9% | TK-10 renal 104% | ACHN renal 103% | CAKI-1 renal 93% | CCRF-CEM leukemia 59.7% | MOLT-4 leukemia 84%

NC(=NCc1ccccc1)C(N=Nc1ccccc1)C(=O)NCc1ccccc1 (stereo unspecified)
inactive: SK-MEL-2 melanoma 107% | EKVX NSCLC 82.5% | SN12C renal 58.6% | UO-31 renal 68.3% | TK-10 renal 69.6% | ACHN renal 92.1% | CAKI-1 renal 54% | CCRF-CEM leukemia 76% | MOLT-4 leukemia 61%

Source: PubChem BioAssay (NCI)
